# Assay outcomes (PubChem)
# Shown are actives, neighbours in structure and some others; about 7.8% of the full set was active somewhere.
# Hedgehog inh: Sonic Hedgehog pathway inhibition. inhibition, % (concentration not given with the values). hit rate 2.1% among 22,000. Shh-LIGHT2 Gli-luciferase reporter, 30 h;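 active = mean inhibition across valid replicates above about 65%, limit read from the data; inconclusive = mean under the limit, yet half or more replicates past it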;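 also: pathway switched on by Shh-conditioned medium diluted 1 in 25 in low serum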
# MITF inhib: MITF inhibition; hit rate 0.28% among 37,000; TRPM1 promoter luciferase, luminescence, 24 h; inhibition, % (concentration not given with the values); AID 2240; in the data active = inhibition above about 85%; inconclusive = no clear call, values can overlap the other calls; inactive = below about 68%;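 also: human melanocyte line stably carrying TRPM1 promoter luciferase reporter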
# NOMO-1 viab: STK33 inhibitor candidate reducing NOMO-1 cell viability; NOMO-1 AML viability, CellTiter-Glo luminescence, 72 h; inhibition, % (concentration not given with the values); hit rate 7.5% among 37,000; in the data active = inhibition above about 80%; inconclusive = no clear call, values can overlap the other calls
# * marks the source's active call; other numbers are inactive results; ? = inconclusive; nt = no result shown.
SMILES,Hedgehog inh,MITF inhib,NOMO-1 viab
O=C(CCc1ccccc1)c1c(O)cc(O)cc1O,4,-9,-8
C[C@H]1CN([C@@H](C)CO)C(=O)Cc2cc(NC(=O)CCN3CCOCC3)ccc2O[C@@H]1CN(C)Cc1ccc(-c2ccccc2)cc1,65*,-12,11
COc1ccccc1C(=O)Oc1c(CN2CCOCC2)cc(Cl)c2cccnc12,nt,46,109*
C[C@@H]1CN([C@H](C)CO)C(=O)c2cccc(NC(=O)Nc3cccc4ccccc34)c2O[C@@H]1CN(C)Cc1ccc(C(=O)O)cc1,-8,-1,6
CC12CC3CC(C1)CC(NC(=O)c1ccc(Cl)cc1Cl)(C3)C2,-60,34,115*
CCN1CCN(C(=O)c2ccc(CNS(=O)(=O)c3cccc(OC)c3)cc2)CC1,nt,-3,4
COc1ccc(S(=O)(=O)Nc2ccc3c(c2)CC(=O)N([C@H](C)CO)C[C@@H](C)[C@@H](CN(C)Cc2ccccc2)O3)cc1,7,-7,17
C[C@H](CO)N1C[C@H](C)[C@@H](CN(C)C(=O)NC2CCCCC2)Oc2c(NS(=O)(=O)c3cn(C)cn3)cccc2C1=O,-8,7,19
CC(=O)Nc1ccc(NS(=O)(=O)c2ccc(C)cc2[N+](=O)[O-])cc1,nt,7,21
C[C@@H]1CN([C@@H](C)CO)C(=O)c2cccc(NC(=O)c3ccc(-c4nccs4)cc3)c2O[C@@H]1CN(C)Cc1ccc(-c2ccccc2)cc1,32,-5,57
C[C@@H]1CCCCO[C@H](CN(C)C(=O)CCCN(C)C)[C@@H](C)CN([C@H](C)CO)C(=O)c2cc(NC(=O)CCC(F)(F)F)ccc2O1,77*,-4,8
CC(C)CCNC(=O)c1cccc2c1-c1ccccc1C2=O,26,2,20
Cc1[nH]ccc2c1[nH]c1cc(=O)ccc12,51,-13,46
C[C@H]1CN([C@@H](C)CO)C(=O)c2cccc(NC(=O)C3CCCCC3)c2O[C@@H]1CN(C)Cc1ccc(Oc2ccccc2)cc1,31,31,86*
Cc1c(Cl)cccc1NC(=O)CN(c1cccc(F)c1)S(C)(=O)=O,nt,9,17
C=C1C2CC[C@@]3(C)[C@H](c4ccoc4)OC(=O)C[C@]13O[C@H]1CC(=O)C(C)(C)C(CC(=O)OC)[C@@]21C (some centres not stated),12,-2,14
C=CC1CN2CCC1C[C@H]2[C@@H](O)c1ccnc2ccc(OC)cc12 (some centres not stated),8,5,30
Cc1ccc(S(=O)(=O)Nc2ccc3c(c2)C(=O)N([C@@H](C)CO)C[C@@H](C)[C@@H](CN(C)CC2CCCCC2)O3)cc1,11,1,3
Cc1ccc(S(=O)(=O)N(C)C[C@@H]2Oc3ccc(N(C)C)cc3CC(=O)N([C@H](C)CO)C[C@H]2C)cc1,-20,-1,-8
C[C@@H]1CN([C@@H](C)CO)C(=O)Cc2cc(NC(=O)Nc3ccc(C(F)(F)F)cc3)ccc2O[C@@H]1CN(C)S(=O)(=O)c1cn(C)cn1,?,2,112*
Nc1ccc(-c2nnc(SCC(=O)Nc3cccc(C(F)(F)F)c3)n2-c2ccccc2)cc1,nt,-12,20
O=C(/C=C/c1ccc(O)c(O)c1)O[C@@H]1C[C@](O)(C(=O)O)C[C@@H](O)[C@H]1O,-32,0,16
COc1c(O)cc2oc(-c3ccc(O[C@@H]4O[C@H](CO)[C@@H](O)[C@H](O)[C@H]4O)cc3)cc(=O)c2c1O,16,54,78
C[C@H]1CN([C@@H](C)CO)C(=O)c2cccc(NC(=O)Nc3ccccc3)c2O[C@H]1CN(C)Cc1ccc2c(c1)OCO2,-19,-6,21
C[C@H]1CN([C@@H](C)CO)C(=O)Cc2cc(NC(=O)Nc3cccc4ccccc34)ccc2O[C@@H]1CN(C)C(=O)Nc1cccc2ccccc12,-22,8,24
SMILES,Hedgehog inh,MITF inhib,NOMO-1 viab
C[C@@H]1CN([C@H](C)CO)C(=O)Cc2cc(NC(=O)Nc3ccccc3)ccc2O[C@@H]1CN(C)Cc1ccc(Oc2ccccc2)cc1,42,32,115*
COc1ccc(NC(=O)N(C)C[C@H]2Oc3c(NC(=O)Nc4ccc(C(F)(F)F)cc4)cccc3C(=O)N([C@H](C)CO)C[C@@H]2C)cc1,-4,-4,103*
C[C@@H]1CN([C@@H](C)CO)C(=O)c2cccc(NC(=O)Nc3ccc4c(c3)OCO4)c2O[C@H]1CN(C)Cc1ccc(Oc2ccccc2)cc1,-35,24,95*
COc1ccc(NC(=O)Nc2ccc3c(c2)CC(=O)N([C@@H](C)CO)C[C@H](C)[C@@H](CN(C)CC2CC2)O3)cc1,10,-10,14
O=C1C=CC(O)(/C=C/C(=O)OC[C@H]2O[C@@H](Oc3ccc(O)cc3)[C@H](O)[C@@H](OC(=O)/C=C/C3(O)C=CC(=O)C=C3)[C@@H]2O)C=C1,-5,-5,87*
CCOCCCNc1nc2c([nH]1)c(=O)n(C)c(=O)n2C,nt,-27,8
Clc1ccc(-c2ncc3ccccn23)cc1,nt,4,129*
C[C@@H]1CN([C@@H](C)CO)C(=O)c2cccc(NC(=O)Nc3cccc4ccccc34)c2O[C@H]1CN(C)S(=O)(=O)c1ccc(F)cc1,-41,7,15
C[C@H]1CN([C@@H](C)CO)C(=O)c2cccc(NC(=O)CCCCCC(=O)Nc3ccccc3N)c2O[C@@H]1CN(C)S(=O)(=O)c1ccc(Cl)cc1,nt,-3,103*
CC(=O)c1cccc(NC(=O)CSc2nnnn2C)c1,nt,-41,-17
COc1ccc(S(=O)(=O)Nc2ccc3c(c2)CC(=O)N([C@@H](C)CO)C[C@H](C)[C@H](CN(C)Cc2ccc(C(=O)Nc4ccccc4N)cc2)O3)cc1,nt,0,140*
Cc1ccc(S(=O)(=O)N(C)C[C@@H]2Oc3c(NC(=O)c4ccc(-c5nccs5)cc4)cccc3C(=O)N([C@H](C)CO)C[C@@H]2C)cc1,-7,29,82*
C[C@@H]1CN([C@H](C)CO)C(=O)c2cccc(NS(=O)(=O)c3cccs3)c2O[C@@H]1CN(C)Cc1ccc(C(=O)Nc2ccccc2N)cc1,nt,29,138*
CCCCCC(O)CC(O)CCc1ccc(O)c(OC)c1 (configuration not stated),-34,nt,nt
C[C@@H]1CN([C@@H](C)CO)C(=O)c2cccc(NC(=O)Nc3ccc(C(F)(F)F)cc3)c2O[C@@H]1CN(C)C(=O)Nc1ccc2c(c1)OCO2,-47,-5,38
C[C@@H]1CN([C@@H](C)CO)C(=O)Cc2cc(NS(=O)(=O)c3ccc(Cl)cc3)ccc2O[C@@H]1CN(C)CC1CC1,nt,4,8
COc1cc2c(cc1NC(=S)NCCc1ccc(OC)c(OC)c1)oc1ccccc12,nt,46,7
C[C@@H]1CN([C@H](C)CO)C(=O)c2cc(NC(=O)Cc3cn(C)c4ccccc34)ccc2O[C@@H]1CN(C)S(C)(=O)=O,-16,0,9
COc1ccc(C)cc1NC(=O)NCCCN1CCN(c2ccccc2C)CC1,nt,-28,39
CC1CC[C@]2(C(=O)OC3OC(COC4OC(CO)C(O)C(O)C4O)C(O)C(O)C3O)CC[C@]3(C(=O)O)C(=CCC4[C@@]5(C)CC[C@H](OC6OC(C)C(O)C(O)C6O)C(C)(C)C5CC[C@]43C)C2C1C (some centres not stated),32,18,7
C=CCC1C(=O)N(S(=O)(=O)c2ccc(Cl)cc2)N=C1CCC (configuration not stated),?,5,110*
